Inconclusive results are not listed. Calls of active or inactive are those of the source. Calls follow the shape of the dose curve; as a rule, active = well fitted cell-killing curve with a large enough effect; inconclusive = small, poorly fitted or top-dose-only effect, or effect the other way; inactive = no such curve, though single readings can be large or run the other way.
Assay: Quantitative High-Throughput drug screen in 47 multiple myeloma cell lines against the NCATS MIPE library collection: OCIMY7_PLB cell viability assay (AID 1918987); also: nearly all actives have a fitted effect of over 65% in size
Settings: OCI-MY7 myeloma viability, CellTiter-Glo ATP, 48 h; viability (% of DMSO): at 45.8 µM (top of the series)
Description: PI: Beverly A. Mock Ph.D.
Laboratory of Cancer Biology and Genetics,
Center for Cancer Research, National Cancer Institute,
National Institute of Health, Bethesda, Maryland
Drug resistance and disease progression are common in multiple myeloma (MM) patients, underscoring the need for new therapeutic combinations. […] We hypothesized that effective combinations would reduce MYC expression and enhance p16 activity. […] These preclinical data identify potentially useful drug combinations for evaluation in drug-resistant MM and reveal potential mechanisms of combined drug sensitivity.
Described herein is the primary MIPE qHTS used to cherrypick compounds. Validated compounds were then further tested for potential synergistic activiy.
[1] Peat TJ, Gaikwad SM, Dubois W, Gyabaah-Kessie N, Zhang S, Gorjifard S, Phyo Z, Andres M, Hughitt VK, Simpson RM, Miller MA, Girvin AT, Taylor A, Williams D, D'Antonio N, Zhang Y, Rajagopalan A, Flietner E, Wilson K, Zhang X, Shinn P, Klumpp-Thomas C, McKnight C, Itkin Z, Chen L, Kazandijian D, Zhang J, Michalowski AM, Simmons JK, Keats J, Thomas CJ, Mock BA. Drug combinations identified by high-throughput screening promote cell cycle transition and upregulate Smad pathways in myeloma. Cancer Lett. 2023 Aug 1;568:216284. doi: 10.1016/j.canlet.2023.216284. Epub 2023 Jun 24. PMID: 37356470; PMCID: PMC10408729.
SEQUENCE No. (e.g., 1, 2, 3, etc.); […] (e.g., Cells, Incubation, Reagent, etc.); VALUE and DESCRIPTION.
1; Cells; 5 uL; white, solid bottom 1536-well Greiner assay plate.
2; Compounds; 23 nL; Kalypsis pin tool (Wako USA) equipped with a 1536-well pin head to transfer to the assay plates.
3; Incubation; 48 hours; 37C incubation.
4; Reagent;5uL; CellTiter Glo (Promega).
5; Detector; 425V; Luminescence; Viewlux PerkinElmer.
NOTES (numbers refer to Sequence numbers above)
1. The cell-based screening methods employed in this study were like those previously published. Briefly, the corresponding myeloma cell lines were screened in 1,536-well plates with 500 cells, 5-uL per well for inhibition of cell viability (assessed by measuring ATP levels with CellTiterGlo).
2. NCATS MIPE 4.0 library of approved and investigational drugs were added using the Kalypsis pin tool. Wells treated with DMSO only for 100% viability and media only for 0% viability were used as controls.
3. The assay plates were covered and incubated for 48 hours in a 37C, 5% CO2 incubator with controlled humidity.
4. After 48 hours, CellTilter-GloTM luminescent substrate mix (Promega) reagent was added to the assay plate and plates we incubated for 5 min at room temperature.
5. Signal was measured as median relative luminescence units on a ViewLux (PerkinElmer) multiplate reader.
[1] Heske CM, Davis MI, Baumgart JT, Wilson K, Gormally MV, Chen L, Zhang X, Ceribelli M, Duveau DY, Guha R, Ferrer M, Arnaldez FI, Ji J, Tran HL, Zhang Y, Mendoza A, Helman LJ, Thomas CJ. Matrix Screen Identifies Synergistic Combination of PARP Inhibitors and Nicotinamide Phosphoribosyltransferase (NAMPT) Inhibitors in Ewing Sarcoma. Clin Cancer Res. 2017 Dec 1;23(23):7301-7311. doi: 10.1158/1078-0432.CCR-17-1121. Epub 2017 Sep 12. PMID: 28899971; PMCID: PMC6636827.
With `Nc1nc(F)nc2c1ncn2[C@@H]1O[C@H](COP(=O)(O)O)[C@@H](O)[C@H]1O` the Potency was 18.7 µM (active). For `CO[C@H]1C=CC=C(C)C(=O)NC2=CC(=O)C(NCCN(C)C)=C(C[C@@H](C)C[C@H](OC)[C@@H](O)[C@@H](C)C=C(C)[C@@H]1OC(N)=O)C2=O`, the Potency was 0.0662 µM (active). With `COc1ccc2c3c1OC1C[C@@H](O)C=C[C@@]31CCN(C)C2` (stereo not given in full) the Potency was 4.18 µM (active). With `CCCCCNC(=O)N1CCC(CN(Cc2ccc(Cl)cc2)Cc2ccc([N+](=O)[O-])s2)C1` (stereo not given) the Potency was 16.6 µM (active). For `O=C(Nc1cc(Cl)cc2c1[nH]c1cnccc12)c1cccnc1`, the Potency was 14.8 µM (active). In the case of `NS(=O)(=O)c1ccc(NC2=CC(=O)c3ccccc3C2=O)cc1`, the Potency is reported as 2.09 µM (active). In the case of `NC(=O)c1cccc(-c2cc(Nc3ccc(OC(F)(F)F)cc3)ncn2)c1`, the Potency is reported as 13.2 µM (active). In the case of `Nc1ncnc2c1ncn2[C@@H]1O[C@H](CO)C[C@@H]1O`, the Potency is reported as “inactive”. With `Cc1ccc(/C=N/NC(=O)c2ccccc2Oc2ccccc2)o1` the Potency was 16.6 µM (active). For `COc1ccc(-c2coc3cc(O)cc(O)c3c2=O)cc1`, the Potency was “inactive”. In the case of `CN(C[C@@H]1COCCO1)S(=O)(=O)Nc1ccc2ccc3ncc(-c4cnn(C)c4)cc3c(=O)c2c1`, the Potency is reported as 0.469 µM (active). For `CC(=O)N(C)C1(c2ccccc2)CCN(CCC[C@]2(c3ccc(Cl)c(Cl)c3)CCCN(C(=O)c3ccccc3)C2)CC1`, the Potency was 14.8 µM (active). With `O=C(NCc1ccccc1)c1csc(Nc2ccncn2)n1` the Potency was 8.33 µM (active). In the case of `COc1cc(Nc2ncc(F)c(Nc3ccc4c(n3)NC(=O)C(C)(C)O4)n2)cc(OC)c1OC`, the Potency is reported as 0.743 µM (active). In the case of `CC=CCC=CCCC(=O)[C@H]1O[C@@H]1C(N)=O`, the Potency is reported as 14.8 µM (active). In the case of `O=C1NC(=O)C(=Cc2ccc(-c3ccc(F)cc3)o2)S1`, the Potency is reported as 20.9 µM (active). For `O=C(N[C@@H](c1ccccc1)[C@@H]1CCCCN1)c1cccc(C(F)(F)F)c1Cl`, the Potency was “inactive”. For `O=C(NC1CCOCC1)c1ccc(-c2cc(-c3cn[nH]c3-c3ccccn3)ccn2)cc1`, the Potency was “inactive”. For `CC(C)(C)Cn1c(N)nc2ccc(-c3[nH]c(C(C)(C)C)nc3-c3ccc(F)cc3)nc21`, the Potency was 18.7 µM (active). For `CC[C@]1(O)C[C@@H]2CN(CCc3c([nH]c4ccccc34)[C@@](C(=O)OC)(c3cc4c(cc3OC)N(C=O)[C@@H]3C45CCN4CC=C[C@](CC)([C@H]45)[C@@H](OC(C)=O)[C@]3(O)C(=O)OC)C2)C1` (stereo not given in full), the Potency was 9.35 µM (active). With `CC(C(=O)O)c1ccc(-c2ccccc2)c(F)c1` (stereo not given) the Potency was 14.8 µM (active). With `CN(C)C1CCN(C(=O)c2ccc(NC(=O)Nc3nc(N4CCOCC4)nc(N4CCOCC4)n3)cc2)CC1` the Potency was 5.26 µM (active). In the case of `CCn1c(C(=O)N(C2CC2)C2CC2)cc2c3c(ncn3C)c(Nc3cc(C)n(C)n3)nc21`, the Potency is reported as 14.8 µM (active). With `CO[C@H]1C=CO[C@@]2(C)Oc3c(C)c(O)c4c(O)c(c5c(c4c3C2=O)NC2(CCN(CC(C)C)CC2)N=5)=NC(=O)C(C)=CC=C[C@H](C)[C@H](O)[C@@H](C)[C@@H](O)[C@@H](C)[C@H](OC(C)=O)[C@H]1C` the Potency was 4.18 µM (active). In the case of `CC(C)[C@H](CO)Nc1nc(Nc2ccc(C(=O)O)c(Cl)c2)c2ncn(C(C)C)c2n1`, the Potency is reported as 16.6 µM (active). In the case of `O=c1c(-c2ccc(O)cc2)coc2cc(O)ccc12`, the Potency is reported as “inactive”. With `CC1(C)CCC(CN2CCN(c3ccc(C(=O)NS(=O)(=O)c4ccc(NCC5CCOCC5)c([N+](=O)[O-])c4)c(Oc4cnc5[nH]ccc5c4)c3)CC2)=C(c2ccc(Cl)cc2)C1` the Potency was 0.59 µM (active). In the case of `CCOC(=O)C1=C(N)Oc2ccc(Br)cc2C1C(C#N)C(=O)OCC` (stereo not given), the Potency is reported as 7.43 µM (active). In the case of `O=C1NC(=O)C(=Cc2ccc3nccnc3c2)S1`, the Potency is reported as 2.29 µM (active). In the case of `COc1cc2ncnc(-n3nc(-c4ccccn4)nc3N)c2cc1OC`, the Potency is reported as 1.66 µM (active). For `Nc1ncnc2c1nc(Cl)n2[C@@H]1O[C@H](CO)[C@@H](O)[C@@H]1O`, the Potency was 10.5 µM (active). In the case of `Clc1cc(Cl)cc(CNc2ncncc2-c2ccc3c(c2)OCO3)c1`, the Potency is reported as 4.69 µM (active). For `NC(=O)c1cnc(-c2ccc(C3(N)CCC3)cc2)c(-c2ccccc2)c1`, the Potency was 1.87 µM (active). With `CS(=O)(=O)N(Cc1ccco1)CC(O)Cn1c2ccccc2c2ccccc21` (stereo not given) the Potency was 13.2 µM (active). In the case of `Cc1[nH]c(C=C2C(=O)Nc3ccc(S(=O)(=O)Cc4c(Cl)cccc4Cl)cc32)c(C)c1C(=O)N1CCC[C@H]1CN1CCCC1`, the Potency is reported as 10.5 µM (active). With `NC(CO)(CO)CCc1ccc(Sc2cccc(OCc3ccccc3)c2)cc1Cl` the Potency was 11.8 µM (active). For `N#CC(=C(N)Sc1ccccc1N)C(C#N)=C(N)Sc1ccccc1N`, the Potency was 0.662 µM (active). With `Clc1ccc(CCC(Cn2ccnc2)Sc2c(Cl)cccc2Cl)cc1` (stereo not given) the Potency was 13.2 µM (active). For `CO[C@H]1C[C@@H]2CC[C@@H](C)[C@@](O)(O2)C(=O)C(=O)N2CCCC[C@@H]2C(=O)O[C@H]([C@@H](C)C[C@@H]2CC[C@H](O)[C@H](OC)C2)CC(=O)[C@H](C)C=C(C)[C@@H](O)[C@@H](OC)C(=O)[C@H](C)C[C@H](C)C=CC=CC=C1C`, the Potency was 14.8 µM (active). With `CC[C@@H]1C=C(C)C[C@H](C)C[C@H](OC)[C@H]2O[C@@](O)(C(=O)C(=O)N3CCCC[C@@H]3C(=O)O[C@H](C(C)=C[C@@H]3CC[C@H](Cl)[C@H](OC)C3)[C@H](C)[C@@H](O)CC1=O)[C@H](C)C[C@H]2OC` the Potency was 10.5 µM (active).

Source: PubChem BioAssay (NCATS)
Potency is read from the fitted curve at half-maximal effect.
